{
  "source": "PubChem BioAssay (EPA / NIEHS)",
  "note": "Values joined by “and” are separate entries in the source; they are usually repeats but may differ in a detail not shown here. Equal entries are not always repeated. Inconclusive results are not listed. The source holds several records for some structures; these can differ, active in one and inactive in another. Active and inactive are the calls of the source. How the source made its calls: active means hit-call score of the fitted dose curve at least 0.9, where 1 is the maximum; inconclusive means response in the unintended direction; inactive means score below 0.9.",
  "data": [
    {"biological_target": "zebrafish Estrogen Receptor (ER1), esr1 (gene 259252) (UniProt P57717)", "sequence (P57717 whole entry, looked up, the tested form may be a part)": "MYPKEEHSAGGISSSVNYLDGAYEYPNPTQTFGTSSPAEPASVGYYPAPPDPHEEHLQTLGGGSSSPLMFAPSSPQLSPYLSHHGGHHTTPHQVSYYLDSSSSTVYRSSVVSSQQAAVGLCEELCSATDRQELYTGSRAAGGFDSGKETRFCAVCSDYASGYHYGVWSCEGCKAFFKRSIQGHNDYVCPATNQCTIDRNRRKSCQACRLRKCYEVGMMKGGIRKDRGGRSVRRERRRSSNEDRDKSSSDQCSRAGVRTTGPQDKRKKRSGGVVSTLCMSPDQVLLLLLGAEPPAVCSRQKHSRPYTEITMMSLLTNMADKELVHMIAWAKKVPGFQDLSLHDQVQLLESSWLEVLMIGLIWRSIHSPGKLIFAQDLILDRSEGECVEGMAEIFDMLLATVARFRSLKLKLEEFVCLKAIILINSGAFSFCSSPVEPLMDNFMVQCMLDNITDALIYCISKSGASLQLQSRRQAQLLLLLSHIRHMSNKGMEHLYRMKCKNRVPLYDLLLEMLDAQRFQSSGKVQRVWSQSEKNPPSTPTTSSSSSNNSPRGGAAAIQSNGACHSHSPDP", "test": "ATG_zfER1_XSP2: Attagene TRANS-FACTORIAL Multi-Species (XSP2) HepG2 Assay for zebrafish Estrogen Receptor (ER1) (AID 2283816)", "in_short": "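HepG2 cells transiently transfected with a GAL4-UAS reporter and a chimeric zebrafish ER1-Gal4 construct, dosed 24 h. Reporter mRNA quantified by RT-PCR, labelling, HpaI digestion and capillary electrophoresis, relative to DMSO.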", "values": [
      {"compound": "C(=C(c1ccccc1)c1ccccc1)c1ccccc1", "outcome": "inactive"},
      {"compound": "O=C(OCCOCCOCCOC(=O)c1ccccc1)c1ccccc1", "outcome": "inactive"},
      {"compound": "c1ccc(B(c2ccccc2)c2ccccc2)cc1", "AC50": "59.7 µM (active) and 22 µM (active)"},
      {"compound": "C#C[C@]1(O)CC[C@H]2[C@@H]3CCc4cc(OC)ccc4[C@H]3CC[C@@]21C", "AC50": "10.2 nM (active) and 3.1 nM (active)"}
    ]},
    {"biological_target": "chicken Estrogen Receptor (ERa), ESR1 (gene 396099) (UniProt P06212)", "sequence (P06212 whole entry, looked up, the tested form may be a part)": "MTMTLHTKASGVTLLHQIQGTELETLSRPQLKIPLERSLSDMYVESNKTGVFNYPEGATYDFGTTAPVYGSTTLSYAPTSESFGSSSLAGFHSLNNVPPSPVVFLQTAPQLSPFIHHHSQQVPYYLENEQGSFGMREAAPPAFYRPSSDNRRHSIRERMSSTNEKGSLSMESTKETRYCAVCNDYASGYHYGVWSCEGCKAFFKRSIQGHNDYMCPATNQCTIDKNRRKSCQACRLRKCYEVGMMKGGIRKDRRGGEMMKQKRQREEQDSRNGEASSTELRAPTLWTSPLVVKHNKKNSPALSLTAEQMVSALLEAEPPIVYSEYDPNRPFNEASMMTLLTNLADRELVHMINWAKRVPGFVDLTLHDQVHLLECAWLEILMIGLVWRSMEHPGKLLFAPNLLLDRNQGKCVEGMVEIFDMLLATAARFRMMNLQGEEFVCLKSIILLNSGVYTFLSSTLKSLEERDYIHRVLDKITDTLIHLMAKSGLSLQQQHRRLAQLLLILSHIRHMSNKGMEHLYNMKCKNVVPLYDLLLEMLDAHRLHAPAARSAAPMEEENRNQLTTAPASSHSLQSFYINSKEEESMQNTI", "test": "ATG_chERa_XSP2: Attagene TRANS-FACTORIAL Multi-Species (XSP2) HepG2 Assay for chicken Estrogen Receptor (ERa) (AID 2283817);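 further: actives raise reporter signal above DMSO so AC50 reflects ER activation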", "in_short": "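HepG2 cells transiently transfected with multiplexed GAL4-UAS reporter units expressing chimeric chicken ERa-Gal4; 24 h compound exposure. Reporter mRNA measured by RT-PCR with 6-FAM labelling, HpaI digestion and capillary electrophoresis; gain-of-signal fitted versus DMSO.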", "values": [
      {"compound": "C(=C(c1ccccc1)c1ccccc1)c1ccccc1", "AC50": "29.1 nM (active)"},
      {"compound": "O=C(OCCOCCOCCOC(=O)c1ccccc1)c1ccccc1", "outcome": "inactive"},
      {"compound": "c1ccc(B(c2ccccc2)c2ccccc2)cc1", "AC50": "5.78 µM (active) and 3.86 µM (active)"},
      {"compound": "C#C[C@]1(O)CC[C@H]2[C@@H]3CCc4cc(OC)ccc4[C@H]3CC[C@@]21C", "AC50": "0.189 nM (active) and 0.519 nM (active)"}
    ]},
    {"tested_on": "frog Estrogen Receptor (ER), gene 398734", "test": "ATG_frER1_XSP2: Attagene TRANS-FACTORIAL Multi-Species (XSP2) HepG2 Assay for frog Estrogen Receptor (ER) (AID 2283821);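 further: hits raise reporter mRNA above DMSO baseline so potency means agonist or activator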", "in_short": "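HepG2, transient MRTU transfection, chimeric NR-GAL4/UAS reporters; 24 h compound exposure, 24-well. Readout: reporter mRNA via RT-PCR + capillary electrophoresis, fluorescence. Positive fit vs DMSO baseline.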", "values": [
      {"compound": "C(=C(c1ccccc1)c1ccccc1)c1ccccc1", "outcome": "inactive"},
      {"compound": "O=C(OCCOCCOCCOC(=O)c1ccccc1)c1ccccc1", "outcome": "inactive"},
      {"compound": "c1ccc(B(c2ccccc2)c2ccccc2)cc1", "AC50": "7.06 µM (active) and 7.56 µM (active)"},
      {"compound": "C#C[C@]1(O)CC[C@H]2[C@@H]3CCc4cc(OC)ccc4[C@H]3CC[C@@]21C", "AC50": "0.598 nM (active) and 0.0823 nM (active)"}
    ]},
    {"tested_on": "zebrafish Estrogen Receptor (ER2b), gene 317733", "test": "ATG_zfER2b_XSP2: Attagene TRANS-FACTORIAL Multi-Species (XSP2) HepG2 Assay for zebrafish Estrogen Receptor (ER2b) (AID 2283823);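 further: fitted upward as reporter gain over DMSO so potency reflects activation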", "description": "(§1) ATG_XSP2_multi-species_TRANS is a cell-based, multiplexed assay created by modifying the existing Attagene TRANS-FACTORIAL system to include a panel of nuclear receptors from some or all the following species: human (Homo sapiens), mouse (Mus musculus), frog (Xenopus laevis), zebrafish (Danio rerio), chicken (Gallus gallus), and turtle (Chrysemys picta). The ECOTOX-FACTORIAL format uses HepG2, a human liver cell line, with measurements taken at 24 hours after chemical dosing in a 24-well plate. Xsp2 included 3 nM 6-alpha-fluorotestosterone and 1.5 nM norgestrel to stimulate the androgen receptor.ATG_zfER2b_XSP2 is one of 29 assay components measured or calculated from the ATG_XSP2_multi-species_TRANS assay. It is designed to make measurements of mRNA induction, a form of inducible reporter, as detected with fluorescence intensity signals by Reverse transcription polymerase chain reaction (RT-PCR) and Capillary electrophoresis technology.The assay endpoint ATG_zfER2b_XSP2 was analyzed in the positive analysis fitting direction relative to DMSO as the negative control and baseline of activity. Using a type of inducible reporter, measures of mRNA for gain-of-signal activity can be used to understand the reporter gene at the transcription factor-level as they relate to the gene ER. Furthermore, this assay endpoint can be referred to as a primary readout, because this assay has produced multiple assay endpoints where this one serves a reporter gene function. To generalize the intended target to other relatable targets, this assay endpoint is annotated to the nuclear receptor intended target family, where the subfamily is steroidal.\n(§2) Human liver HepG2 cells are transiently transfected with multiple reporter transcription units (MRTUs) in 6-well plates using FuGene 6 reagent (Roche; 3 ml FuGene/1 mg DNA). The MRTU constructs are regulated by a cis-regulating element (promoter). […] A major difference between the CIS and TRANS system is that in CIS activities of endogenous TFs are measured, whereas the TRANS assay evaluates changes in activities of exogenous, chimeric NR-Gal4 proteins. […] At the end of 24 hour incubation, total RNA was isolated using TriZol reagent (Invitrogen). The isolated RNA is then reverse-transcribed using oligo(dT) primer and Mo-MLV reverse transcriptase (Invitrogen) with DNAse I (Ambion) treatment for 30 min. The one-tenth of the produced cDNA was amplified by PCR using Taq DNA polymerase (Invitrogen) and two reporter sequence-specific primers. The PCR products were fluorescently labeled by primer extension with 6-arboxyfluorescein (6-FAM) 5'-labeled reporter sequence-specific primer (2 min at 95 C, 20 s at 68 C and 10 min at 72 C) and these products were digested with 5U of HpaI (New England Biolabs) for 2h at 37 C. The fragments were purified using Qiaquick PCR columns (Qiagen), analyzed on an ABI 3130xL genetic analyzer (Applied Biosystems) with peak positions identified by using a set of X-rhodamine (ROX)-labeled MapMarker1000 molecular weight standards (BioVentures). The raw capillary electrophoresis data was processed using Attagraph software (Attagene).", "values": [
      {"compound": "C(=C(c1ccccc1)c1ccccc1)c1ccccc1", "AC50": "165 nM (active)"},
      {"compound": "O=C(OCCOCCOCCOC(=O)c1ccccc1)c1ccccc1", "AC50": "153000 nM (active)", "outcome": "inactive"},
      {"compound": "c1ccc(B(c2ccccc2)c2ccccc2)cc1", "AC50": "18.1 µM (active) and 10.8 µM (active)"},
      {"compound": "C#C[C@]1(O)CC[C@H]2[C@@H]3CCc4cc(OC)ccc4[C@H]3CC[C@@]21C", "AC50": "1.1 nM (active) and 0.373 nM (active)"}
    ]},
    {"biological_target": "Estrogen receptor (Homo sapiens) (UniProt P03372)", "sequence (P03372 whole entry, looked up)": "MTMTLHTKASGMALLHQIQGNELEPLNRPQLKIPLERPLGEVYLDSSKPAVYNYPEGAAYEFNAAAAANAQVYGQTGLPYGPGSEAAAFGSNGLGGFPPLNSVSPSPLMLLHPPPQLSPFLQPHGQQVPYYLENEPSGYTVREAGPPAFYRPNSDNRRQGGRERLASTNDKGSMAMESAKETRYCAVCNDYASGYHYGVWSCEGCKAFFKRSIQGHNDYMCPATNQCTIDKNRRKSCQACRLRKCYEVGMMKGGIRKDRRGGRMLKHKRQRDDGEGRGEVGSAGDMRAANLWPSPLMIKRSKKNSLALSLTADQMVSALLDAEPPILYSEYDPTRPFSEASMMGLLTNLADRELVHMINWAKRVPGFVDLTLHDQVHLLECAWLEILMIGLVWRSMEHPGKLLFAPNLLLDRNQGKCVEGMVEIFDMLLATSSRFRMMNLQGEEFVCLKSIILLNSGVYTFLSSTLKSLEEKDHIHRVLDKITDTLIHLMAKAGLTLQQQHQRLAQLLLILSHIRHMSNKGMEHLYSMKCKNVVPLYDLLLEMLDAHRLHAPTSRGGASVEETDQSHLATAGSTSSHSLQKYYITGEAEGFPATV", "test": "ATG_hERa_XSP2: Attagene TRANS-FACTORIAL Multi-Species (XSP2) HepG2 Assay for human Estrogen Receptor (ERa) (AID 2283827)", "description": "as §1, with “receptor.ATG_hERa_XSP2” for “receptor.ATG_zfER2b_XSP2”, “ATG_hERa_XSP2” for “ATG_zfER2b_XSP2”\nas §2", "values": [
      {"compound": "C(=C(c1ccccc1)c1ccccc1)c1ccccc1", "AC50": "46.1 nM (active)"},
      {"compound": "O=C(OCCOCCOCCOC(=O)c1ccccc1)c1ccccc1", "AC50": "26700 nM (active)", "outcome": "inactive"},
      {"compound": "c1ccc(B(c2ccccc2)c2ccccc2)cc1", "AC50": "7.53 µM (active) and 3.43 µM (active)"},
      {"compound": "C#C[C@]1(O)CC[C@H]2[C@@H]3CCc4cc(OC)ccc4[C@H]3CC[C@@]21C", "AC50": "0.111 nM (active) and 0.0826 nM (active)"}
    ]},
    {"tested_on": "frog Estrogen Receptor (ER2), gene 100174814", "test": "ATG_frER2_XSP2: Attagene TRANS-FACTORIAL Multi-Species (XSP2) HepG2 Assay for frog Estrogen Receptor (ER2) (AID 2283828)", "in_short": "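Human liver HepG2, transient MRTU transfection (TRANS format, exogenous NR–Gal4). 24 h cpd exposure. Total RNA → RT → PCR → FAM label → HpaI cut → CE. Positive direction vs DMSO.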", "values": [
      {"compound": "C(=C(c1ccccc1)c1ccccc1)c1ccccc1", "AC50": "25.3 nM (active)"},
      {"compound": "O=C(OCCOCCOCCOC(=O)c1ccccc1)c1ccccc1", "outcome": "inactive"},
      {"compound": "c1ccc(B(c2ccccc2)c2ccccc2)cc1", "AC50": "6.89 µM (active) and 5.72 µM (active)"},
      {"compound": "C#C[C@]1(O)CC[C@H]2[C@@H]3CCc4cc(OC)ccc4[C@H]3CC[C@@]21C", "AC50": "3.94 nM (active) and 1.23 nM (active)"}
    ]}
  ]
}
